{"source": "PubChem BioAssay AID1490", "about": "(National Center for Advancing Translational Sciences (NCATS), 2009)", "note": "“And” between values parts separate entries of the source, which are not always exact repeats. Identical values can stand only once. Hit rate of the full screen: of about 310,000 compounds, about 11,000 (3.5%) were called active. Another 4% or so got no clear call; they are omitted. Calls follow the shape of the dose curve; as a rule, active = well fitted inhibition curve with a large enough effect; inconclusive = small, poorly fitted or top-dose-only effect, or another doubt; inactive = no such curve, though single readings can be large or run the other way. What follows is part of a selection rich in actives, with near analogues and random picks from the rest. Potency is read from the fitted curve at half-maximal effect."}
{"biological_target": "4'-phosphopantetheinyl transferase ffp (Bacillus subtilis) (UniProt Q9F4F7)", "assay": "qHTS Assay for Inhibitors of Bacillus subtilis Sfp phosphopantetheinyl transferase (PPTase);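 also: the enzyme is Sfp with the accession as filed and its product quenches rhodamine fluorescence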;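 as to largest response in the series, negative = inhibition: 0% = enzyme reaction without inhibitor and -100% = no enzyme wells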", "settings": "Biochemical Sfp PPTase activity", "how_it_was_run": "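With Hepes-Na pH 7.6 buffer containing 10 mM MgCl2, Sfp (15 nM) modified BHQ-2-YbbR (12.5 uM) using rhodamine-CoA (5 uM). Two reads 30 minutes apart at 525/598 nm yielded each well's rate.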"}
{"smiles": "COc1ccc(C(=O)Nc2c(N)nc(SCC(=O)Nc3ccc(C(C)=O)cc3)[nH]c2=O)cc1", "largest response in the series, negative = inhibition": "-14.5% (inactive)"}
{"smiles": "CC(C)C[C@H]1CN=C(Nc2ccccc2)N1CC1CCCCC1", "largest response in the series, negative = inhibition": "6.04% (inactive)"}
{"smiles": "CCOC(=O)N1CCN(C(=O)c2ccc3c(=O)n(CCc4ccc(OC)c(OC)c4)c(=O)[nH]c3c2)CC1", "largest response in the series, negative = inhibition": "8.01% (inactive)"}
{"smiles": "C[C@H](NC(=O)C1CC(=O)N(c2ccc3c(c2)OCO3)C1)C(=O)NCc1ccco1", "note": "(stereo not given in full)", "largest response in the series, negative = inhibition": "4.65% (inactive)"}
{"smiles": "CC[C@H](C)[C@H](NC(=O)[C@H](Cc1ccc(O)cc1)NC(=O)[C@@H](NC(=O)[C@H](CCCN=C(N)N)NC(=O)[C@@H](N)CC(=O)O)C(C)C)C(=O)N[C@@H](Cc1cnc[nH]1)C(=O)N1CCC[C@H]1C(=O)N[C@@H](Cc1ccccc1)C(=O)O", "largest response in the series, negative = inhibition": "-1.37% (inactive)"}
{"smiles": "CCC(C)NC(=O)c1ccccc1NC(=O)c1ccccc1N(C)S(C)(=O)=O", "note": "(stereo not given)", "largest response in the series, negative = inhibition": "17.5% (inactive)"}
{"smiles": "COCCCNC(=S)NC(=O)c1ccccc1", "largest response in the series, negative = inhibition": "8.58% (inactive)"}
{"smiles": "O=C(Nc1nc2c(F)cc(F)cc2s1)C1COc2ccccc2O1", "note": "(stereo not given)", "largest response in the series, negative = inhibition": "-2.2% (inactive)"}
{"smiles": "O=C(NCCCn1ccnc1)C1CCCN(S(=O)(=O)c2cc(Cl)ccc2Cl)C1", "note": "(stereo not given)", "largest response in the series, negative = inhibition": "16.2% (inactive)"}
{"smiles": "CCOC(=O)c1c(NC(=S)Nc2ccccc2C)sc2c1CCC2", "largest response in the series, negative = inhibition": "-14.6% (inactive)"}
{"smiles": "O=C(c1ccco1)N1CCN(C(=O)c2cc(-c3ccccc3F)no2)CC1", "largest response in the series, negative = inhibition": "1.68% (inactive)"}
{"smiles": "Cc1ccnc(-n2sc3ccccc3c2=O)n1", "Potency": "2.51 µM (active)"}
{"smiles": "CC/C(C)=N/Nc1nc2sc3c(c2c(=O)[nH]1)CC(C)(C)OC3", "Potency": "39.8 µM (active)"}
{"smiles": "CC(O)c1ccc(OCCN(C)c2ccccn2)cc1", "note": "(stereo not given)", "largest response in the series, negative = inhibition": "-0.377% (inactive)"}
{"smiles": "CCC(C)[C@H]1COCCS(=O)(=O)N1Cc1ccc(C)cc1", "note": "(stereo not given in full)", "largest response in the series, negative = inhibition": "13.1% (inactive)"}
{"smiles": "Oc1c(Cl)cc(Cl)cc1/C=N/c1ncn[nH]1", "largest response in the series, negative = inhibition": "-2.74% (inactive)"}
{"smiles": "Cc1ccccc1Nc1nc(-c2cccnc2)cs1", "largest response in the series, negative = inhibition": "-24.9% (inactive)"}
{"smiles": "CCc1ccc2[nH]c(=O)c(Cc3ccccc3)c(O)c2c1", "largest response in the series, negative = inhibition": "0.106% (inactive)"}
{"smiles": "Cc1cc(C)c(S(=O)(=O)c2cc(F)ccc2C)c(=O)[nH]1", "largest response in the series, negative = inhibition": "27.3% (inactive)"}
{"smiles": "CCn1c(SCC(=O)Nc2ccc(Br)cc2)nc2sc3c(c2c1=O)CCN(C)C3", "largest response in the series, negative = inhibition": "2.9% (inactive)"}
{"smiles": "CCCn1c(SCC(N)=O)nnc1C(C)C", "largest response in the series, negative = inhibition": "10.5% (inactive)"}
{"smiles": "COc1cc(C(=S)N2CCOCC2)cc(OC)c1OC(=O)c1ccc([N+](=O)[O-])cc1[N+](=O)[O-]", "largest response in the series, negative = inhibition": "7.82% (inactive)"}
{"smiles": "O=C(CSc1nnc(-c2cccnc2)n1Cc1ccco1)c1ccc(Cl)cc1", "largest response in the series, negative = inhibition": "5.12% (inactive)"}
{"smiles": "Cc1ccccc1NC(=O)CSc1nc2ccc(Nc3nc(N4CCOCC4)nc(N4CCOCC4)n3)cc2s1", "largest response in the series, negative = inhibition": "-16.9% (inactive)"}
{"smiles": "Cc1nc([N+](=O)[O-])cn1CC(=O)Nc1ccc(Cl)cc1", "largest response in the series, negative = inhibition": "16.2% (inactive)"}
{"smiles": "CCC(=O)c1cn(CCOc2ccccc2OC)c2ccccc12", "largest response in the series, negative = inhibition": "2.97% (inactive)"}
{"smiles": "O=C(NCc1ccco1)c1ccc([N+](=O)[O-])cc1Cl", "largest response in the series, negative = inhibition": "22.8% (inactive)"}
{"smiles": "Oc1cc(O)c2c(c1)OC(c1ccc(O)c(O)c1)C(O)C2", "note": "(stereo not given)", "Potency": "44.7 µM (active)"}
{"smiles": "O=C(NCC(=O)N1CCC2(CC1)NCCc1[nH]cnc12)c1ccc(Br)cc1", "largest response in the series, negative = inhibition": "9.84% (inactive)"}
{"smiles": "CSc1ccccc1NC(=O)c1cc(C2CC2)on1", "Potency": "17.8 µM (active)"}
{"smiles": "O=C(N/N=C/c1cc(Cl)cc([N+](=O)[O-])c1O)C(O)(c1ccccc1)c1ccccc1", "largest response in the series, negative = inhibition": "-0.479% (inactive)"}
{"smiles": "CCCc1cc(=O)oc2c(C)c(OCC(=O)Nc3ccccn3)ccc12", "largest response in the series, negative = inhibition": "-8.94% (inactive)"}
{"smiles": "CCCC[C@]12Cc3cc(OC)c(OC)cc3C(O1)C1=C(CC3(CCCCC3)OC1=O)O2", "largest response in the series, negative = inhibition": "-4.17% (inactive)"}
{"smiles": "CCn1c2ccc(F)cc2c2nnc(SCCN3CCOCC3)nc21", "largest response in the series, negative = inhibition": "-2.54% (inactive)"}
{"smiles": "Cc1cccn2cc(-c3cccc(S(=O)(=O)N4CCCCC4)c3)nc12", "largest response in the series, negative = inhibition": "-2.13% (inactive)"}
{"smiles": "CCN1C(=NCCc2cccnc2)N[C@@H](c2ccccc2)C(C(=O)OC)=C1C", "largest response in the series, negative = inhibition": "4.98% (inactive) and 1.06% (inactive)"}
{"smiles": "CCOC(=O)c1sc(=S)n(-c2cccc(OC)c2)c1N", "Potency": "39.8 µM (active)"}
{"smiles": "CCOC(=O)c1ccccc1NC(=O)CC1Nc2ccccc2NC1=O", "note": "(stereo not given)", "largest response in the series, negative = inhibition": "5.03% (inactive)"}
{"smiles": "c1ccc2c(C[n+]3csc4ccccc43)cccc2c1", "Potency": "44.7 µM (active)"}
{"smiles": "Cc1ccc(-c2nn(-c3ccccc3)cc2CN(Cc2ccccc2)C(=O)CCC(=O)O)o1", "Potency": "8.91 µM (active)"}
{"smiles": "O=C(NCc1ccc(Cl)cc1)C1CCN(S(=O)(=O)c2cccs2)CC1", "largest response in the series, negative = inhibition": "2.39% (inactive)"}
{"smiles": "Cc1ccc(C(=O)NNc2ncnc3ccccc23)cc1", "Potency": "70.8 µM (active)"}
{"smiles": "C=CCn1c(CSc2nc3ccccc3s2)nnc1SCC(=O)NCc1ccco1", "Potency": "15.8 µM (active)"}
{"smiles": "COc1ccccc1-n1c(=S)[nH]c2c(sc(=S)n2-c2ccc(C)cc2C)c1=O", "Potency": "50.1 µM (active)"}
{"smiles": "COc1cccc(N(C(=O)c2snc(C(N)=O)c2N)C(C(=O)NCC2CCCO2)c2c[nH]c3ccccc23)c1", "note": "(stereo not given)", "largest response in the series, negative = inhibition": "-7.12% (inactive)"}
{"smiles": "COC(=O)N/N=C/c1ccc(-c2ccc(Cl)c(Cl)c2)o1", "largest response in the series, negative = inhibition": "-3.69% (inactive)"}
{"smiles": "CC1CC(C)CN(C(=O)CCNC(=O)Cn2cnc3ccccc3c2=O)C1", "note": "(stereo not given)", "largest response in the series, negative = inhibition": "-7.35% (inactive)"}
{"smiles": "COc1cc(C2CC(=O)N3CN(Cc4ccccc4)CSC3=C2C#N)ccc1OCc1ccccc1", "note": "(stereo not given)", "Potency": "3.55 µM (active)"}
{"smiles": "CC(C)NC(=O)COCc1cc(-c2ccc3c(c2)OCO3)on1", "largest response in the series, negative = inhibition": "4.15% (inactive)"}
{"smiles": "CC(CC(=O)N1CCN(c2ccccc2)CC1)c1ccccc1", "note": "(stereo not given)", "largest response in the series, negative = inhibition": "3.18% (inactive)"}
{"smiles": "CCN(CC)c1ccc2oc(=O)c(C)nc2c1", "Potency": "14.1 µM (active)"}
{"smiles": "CC(C)Sc1ncnc2c1cnn2-c1ccccc1", "largest response in the series, negative = inhibition": "-5.09% (inactive)"}
{"smiles": "C=CCOc1ccc(/C=C/C(=O)OCC(=O)NC2CCCCCC2)cc1", "largest response in the series, negative = inhibition": "16.7% (inactive)"}
{"smiles": "Cc1n[nH]c(=O)c2c1nnn2Cc1ccc(F)cc1", "largest response in the series, negative = inhibition": "6.71% (inactive)"}
{"smiles": "COc1ccccc1C(=O)NC(=S)Nc1ccccc1N1CCCCC1", "largest response in the series, negative = inhibition": "5.21% (inactive)"}
{"smiles": "Cc1ccc(C(CNC(=O)Nc2ccccc2)N2CCN(C)CC2)cc1", "note": "(stereo not given)", "largest response in the series, negative = inhibition": "6.82% (inactive)"}
{"smiles": "Cc1cc(=O)[nH]c(Nc2cccc(Br)c2)n1", "largest response in the series, negative = inhibition": "-3.95% (inactive)"}
{"smiles": "O=C(N=C1SC2CS(=O)(=O)CC2N1c1cc(Cl)ccc1Cl)C1CC1", "note": "(stereo not given)", "largest response in the series, negative = inhibition": "8.66% (inactive)"}
{"smiles": "O=C(Cc1ccc(Cl)cc1)NC(=S)Nc1ccccc1O", "largest response in the series, negative = inhibition": "12.4% (inactive)"}
{"smiles": "C=C1C(=CC=C2CCC[C@@]3(C)[C@@H]2CC[C@H]3[C@H](C)CCCC(C)C)C[C@@H](O)C[C@@H]1O", "largest response in the series, negative = inhibition": "3.54% (inactive)"}
